Results as given in PMC4336329 (PLoS ONE, 2015).
The campaign covered roughly 310,000 compounds. About 14,000 (4.5%) showed an effect of 50% or more. Effects have a minus sign here. This is one part of a sample in which strong results are shown more often than they occur.

target: human ether-à-go-go-related gene (hERG) potassium channel (human, UniProt Q12809); assay: primary screen, population patch clamp on CHO cells stably expressing hERG; higher = less effect of the substance
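Further: peak tail current of the secondary pulse compared with the same well before compound.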

Sequence of human ether-à-go-go-related gene (hERG) potassium channel (Q12809 whole entry, looked up): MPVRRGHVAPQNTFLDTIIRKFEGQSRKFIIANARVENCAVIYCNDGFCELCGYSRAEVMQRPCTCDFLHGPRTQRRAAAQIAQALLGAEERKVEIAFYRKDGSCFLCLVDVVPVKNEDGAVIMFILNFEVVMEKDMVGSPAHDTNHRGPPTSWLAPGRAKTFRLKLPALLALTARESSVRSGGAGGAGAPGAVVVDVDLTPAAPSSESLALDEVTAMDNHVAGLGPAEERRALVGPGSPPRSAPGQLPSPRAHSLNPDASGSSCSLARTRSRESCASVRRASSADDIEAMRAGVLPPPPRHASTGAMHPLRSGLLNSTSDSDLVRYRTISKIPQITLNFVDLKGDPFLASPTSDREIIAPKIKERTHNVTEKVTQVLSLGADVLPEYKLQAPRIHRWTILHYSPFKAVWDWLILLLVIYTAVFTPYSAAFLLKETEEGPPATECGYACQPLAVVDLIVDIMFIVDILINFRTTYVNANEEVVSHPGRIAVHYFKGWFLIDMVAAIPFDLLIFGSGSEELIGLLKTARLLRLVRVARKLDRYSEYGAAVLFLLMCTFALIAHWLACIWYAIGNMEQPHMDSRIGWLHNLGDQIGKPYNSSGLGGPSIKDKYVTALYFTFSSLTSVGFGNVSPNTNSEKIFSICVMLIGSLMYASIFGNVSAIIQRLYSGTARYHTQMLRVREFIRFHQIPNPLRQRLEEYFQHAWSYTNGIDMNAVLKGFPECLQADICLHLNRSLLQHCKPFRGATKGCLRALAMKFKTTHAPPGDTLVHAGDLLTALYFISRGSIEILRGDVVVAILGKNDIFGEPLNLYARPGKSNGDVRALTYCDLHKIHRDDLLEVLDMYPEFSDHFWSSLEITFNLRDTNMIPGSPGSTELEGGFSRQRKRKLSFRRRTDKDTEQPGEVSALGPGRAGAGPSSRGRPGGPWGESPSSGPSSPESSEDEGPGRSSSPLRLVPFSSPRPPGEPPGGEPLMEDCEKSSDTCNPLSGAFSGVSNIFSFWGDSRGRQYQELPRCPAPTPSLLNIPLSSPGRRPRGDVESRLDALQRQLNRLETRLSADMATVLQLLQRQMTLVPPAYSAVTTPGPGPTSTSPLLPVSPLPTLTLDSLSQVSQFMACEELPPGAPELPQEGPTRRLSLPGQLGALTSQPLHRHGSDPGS

SMILES	hERG current change (%, negative = inhibition) at 10uM
COc1ccc(S(=O)(=O)N2CCN(C)CC2)cc1C	7.28%
Cl.Clc1ccc(CNCC2CCCO2)c(Cl)c1 (stereo not drawn)	-2.74%
CC1(C)C[C@@H]2C[C@@](C)(CN2C(=O)c2ccccc2)C1	11.3%
COC(=O)c1ccc(/C=C/c2c(-c3ccc(OC)cc3)oc3ccc(N4CCOCC4)cc23)cc1	25.7%
O=C(CSc1nncc2ccccc12)Nc1ccc(C(=O)O)cc1	10.6%
CN(C)CCCN(C(=O)c1ccco1)c1nc2cc3c(cc2s1)OCO3.Cl	-43.7%
C=CCn1c(SCc2ccc(C(=O)Nc3ccccc3)cc2)nnc1-c1ccccc1	-5.06%
COc1cc(NC(=O)c2cccnc2)c(Cl)cc1NC(=O)c1ccc(Cl)cc1	-0.00342%
COC(=O)C1=CN(CCCN2CCCC2=O)C=C(C(=O)OC)C1c1ccccc1C(F)(F)F	-57.1%
CC(=O)c1ccc(OC(=O)C2CC(=O)N(c3cccc(C)c3)C2)cc1 (stereo not drawn)	-1.85%
CC(C)n1cnnc1SCC(=O)NCC(=O)Nc1ccc(F)cc1	11.2%
Cc1cc(C)c(C#N)c(N2CCCC2)n1	5.67%
Cc1ccc([N+](=O)[O-])cc1NC(=O)c1cccs1	18.4%
COCCNC(=O)CCCCCNS(=O)(=O)c1ccc(C)cc1	8.18%
CC(C(=O)N1CCc2ccccc21)N(C)CC(=O)Nc1ccc(F)cc1 (stereo not drawn)	-47.9%
Cc1ccc(CNC(=O)CCn2nc(-c3ccc(Cl)cc3)ccc2=O)cc1	-35.3%
C=CCn1c(CNC(=O)c2cccs2)nnc1SCC(=O)c1ccc(Br)cc1	-19.3%
COc1cccc(-c2cnc(NCc3cc(Cl)ccc3O)n2C)c1.O=C(O)C(=O)O	-24.1%
CC(=O)COc1ccc2c3c(c(=O)oc2c1C)CCCCC3	-8.54%
c1ccc(C(c2ccccc2)c2noc(CN3CCC(c4ccncc4)CC3)n2)cc1	-32.7%
O=c1oc2ccccc2c(Cl)c1CN1CCCCC1	24.1%
O=C(CCCCCN1C(=O)CCC1=O)Nc1ccc(Cl)c(C(F)(F)F)c1	-58.7%
COc1cccc(OCc2cc(C(=O)N3CCC(c4ccncc4)CC3)no2)c1	-40.9%
O=C(C[n+]1cc(-c2ccc(Cl)cc2)n2c1CCC2)N1c2ccccc2Sc2ccccc21.[Cl-]	-22.1%
COc1cc2c(cc1OC)CN(C(=O)c1cc(Cl)nc(Cl)c1)CC2	12.1%
CCc1ccc(NC(=O)N(CCCN2CCOCC2)Cc2cccs2)cc1	-52.8%
CC(=O)N1CCC(C(=O)NC2CC(C)(C)Cc3c2cnn3-c2ccc(F)cc2)CC1 (stereo not drawn)	-25.3%
